Compounds with a hit are over-represented: about 1.2% of the library has one in this group of screens.
Platelet DG rel: modulates dense granule release in human platelets; AID 1663; inhibition, %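 (compounds screened at 7.5 µM in platelet-rich plasma)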; actives 0.22% (n = 300,000); human platelet-rich plasma, SFLLRN dense granule ATP release, luminescence;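 active = mean replicate score, as percent of positive control, at or above 50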
Yeast superoxide: yeast age-related superoxide inhibition as caloric restriction mimetic; actives 0.18% (n = 330,000); superoxide response (% of plate mean), % at 10 µM; S. cerevisiae aged cells, superoxide DHE fluorescence; hits give low values;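 active = superoxide response under a set limit, about three screen SD below normal, cut at about 65% in these data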;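 note: yeast aged for seven days with compound at 30 °C before DHE staining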
ABCB6 inh MLPCN: blocks the human ABCB6 transporter. Q9NP58. fluorescence ratio to DMSO, % at 10 µM. actives 0.19% (n = 360,000). K562-ABCB6 porphyrin accumulation, flow cytometry, 1 h; hits give low values;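 active = fluorescence ratio to DMSO below 75%, the collection mean minus 3 SD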;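 note: signal is porphyrin accumulated inside mitochondria; lower ratio means ABCB6 inhibition with less porphyrin fluorescence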
SKN-1 block: blocks SKN-1 activity in C. elegans; C. elegans VP596 Pgst-4::GFP/RFP ratio, acrylamide-induced, 24 h; inhibition, % at 21.8 µM; AID 624304; actives 0.49% (n = 360,000);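 active = interference check ratio from 0.5 to 1.5 plus GFP to RFP signal ratio inhibition reaching or exceeding a fixed threshold, cut at about 30% in these data, passing the limit was not always enough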
VLA-4 inh: inhibition in a human VLA-4 binding assay. P13612. VLA-4 expressing cells, ligand binding flow cytometry. inhibition, % (about 7 µM as worked out from the volumes in the protocol). actives 0.2% (n = 330,000). AID 2557; in the data active = inhibition above about 50%
VLA-4 allo CP: human VLA-4 allosteric modulation in cherry picked compounds; shares compounds with VLA-4 inh; U937 cells, HUTS-21 LIBS mAb binding, flow cytometry; LDV ligand present at threefold Kd; inhibition, % at 6.7 µM; actives 2% (n = 1,300); AID 2813; in the data active = inhibition above about 40%
Numbers stand for hits.

What do the screens show for `CCOC(=O)C1(S(=O)(=O)c2ccc(Cl)cc2)CCN(Cc2ccc(Cl)cc2)CC1`?
Platelet DG rel: inactive; Yeast superoxide: inactive; ABCB6 inh MLPCN: inactive; SKN-1 block: inactive; VLA-4 inh: 59; VLA-4 allo CP: inactive

How did COc1ccc(/C=C/C(=O)O)cc1Cl do in these assays?
Platelet DG rel: inactive; Yeast superoxide: inactive; ABCB6 inh MLPCN: inactive; SKN-1 block: inactive; VLA-4 inh: inactive

What do the screens show for `O=C(/C=C/[C@H]1O[C@@H](n2ccc(=O)[nH]c2=O)[C@H](O)[C@@H]1O)NCCN1CCOCC1`?
ABCB6 inh MLPCN: inactive; SKN-1 block: inactive

Results for CC(=O)c1ccc(NS(=O)(=O)c2ccc(N)cc2)cc1 ?
Platelet DG rel: inactive; Yeast superoxide: inactive; ABCB6 inh MLPCN: inactive; SKN-1 block: inactive; VLA-4 inh: inactive; VLA-4 allo CP: inactive

Results for Cc1csc(NC(=O)c2ccc3ccccc3n2)n1 ?
Platelet DG rel: inactive; Yeast superoxide: inactive; ABCB6 inh MLPCN: inactive; SKN-1 block: inactive; VLA-4 inh: inactive

Results for NC(Cc1ccc(F)cc1)c1csc(Nc2ccc(C(=O)c3ccccc3)cc2)n1 (stereo unspecified) ?
ABCB6 inh MLPCN: inactive; SKN-1 block: inactive

What do the screens show for `Cc1c(C(=O)N(C)Cc2ccc(F)cc2)sc(=O)n1Cc1ccc(Cl)c(Cl)c1`?
ABCB6 inh MLPCN: inactive; SKN-1 block: inactive

What do the screens show for `COC(=O)c1c(NC(=O)C2c3ccccc3Oc3ccccc32)sc(C)c1C`?
Platelet DG rel: inactive; Yeast superoxide: inactive; ABCB6 inh MLPCN: inactive; SKN-1 block: inactive; VLA-4 inh: inactive; VLA-4 allo CP: inactive

What do the screens show for `Cn1ncc2cc3c(Nc4ccc(Cl)cc4)cccc3nc21`?
ABCB6 inh MLPCN: inactive; SKN-1 block: inactive

How did COCCNC(=O)C1(C)CCCN(Cc2cn(C)c3ccccc23)C1 (stereo unspecified) do in these assays?
ABCB6 inh MLPCN: inactive; SKN-1 block: inactive

How did Fc1ccc(NCc2ccccc2F)cc1Cl do in these assays?
Platelet DG rel: inactive; Yeast superoxide: inactive; ABCB6 inh MLPCN: inactive; SKN-1 block: inactive; VLA-4 inh: 50.2; VLA-4 allo CP: inactive

Results for COc1ccc(-c2sc3ccccc3c2-c2ccc(OCCN(C)C)cc2)cc1 ?
Yeast superoxide: inactive; ABCB6 inh MLPCN: inactive; SKN-1 block: inactive; VLA-4 inh: 67.0; VLA-4 allo CP: 44.4

What do the screens show for `COc1ccc(OCC(O)CNC(C)c2ccccc2)cc1` (stereo unspecified)?
Platelet DG rel: inactive; Yeast superoxide: inactive; ABCB6 inh MLPCN: inactive; SKN-1 block: inactive; VLA-4 inh: inactive

Results for CCOc1ccccc1NC(=O)NCc1cccnc1 ?
Platelet DG rel: inactive; Yeast superoxide: inactive; ABCB6 inh MLPCN: inactive; SKN-1 block: inactive; VLA-4 inh: inactive

How did CCCc1ccc2ccc3ccccc3c2n1 do in these assays?
ABCB6 inh MLPCN: inactive; SKN-1 block: inactive

Results for CNC(=O)CSc1nc2c([nH]c3ccccc32)c(=O)n1CCOC ?
Platelet DG rel: inactive; Yeast superoxide: inactive; ABCB6 inh MLPCN: inactive; SKN-1 block: inactive; VLA-4 inh: 58; VLA-4 allo CP: inactive

What do the screens show for `COc1ccc(OC)c(CNC(=O)CCCc2cn(C)c3ccccc23)c1`?
Platelet DG rel: inactive; Yeast superoxide: inactive; ABCB6 inh MLPCN: inactive; SKN-1 block: inactive; VLA-4 inh: inactive

How did CCc1nc2ccc(C(=O)Nc3ccc4c(c3)OCC(=O)N4)cn2c1N(C)C(=O)C1CCCCC1 do in these assays?
ABCB6 inh MLPCN: inactive; SKN-1 block: inactive

What do the screens show for `COc1cc(/C=C/C(=O)O)cc(OC)c1O`?
Platelet DG rel: inactive; Yeast superoxide: inactive; ABCB6 inh MLPCN: inactive; SKN-1 block: inactive; VLA-4 inh: 59.9; VLA-4 allo CP: inactive

How did Nc1cc(Cl)ccc1C(=O)OCC(=O)N1CCCCCC1 do in these assays?
Yeast superoxide: inactive; ABCB6 inh MLPCN: inactive; SKN-1 block: inactive; VLA-4 inh: inactive; VLA-4 allo CP: inactive

What do the screens show for `Clc1cc(CSc2ccccc2)nc(-c2ccccc2)n1`?
Platelet DG rel: inactive; Yeast superoxide: inactive; ABCB6 inh MLPCN: inactive; SKN-1 block: inactive; VLA-4 inh: 94.2; VLA-4 allo CP: inactive

How did O=C1NC[C@H](CCCCN2CCN(CC3CCCCC3)C(=O)C2=O)N(CC2CCCCC2)C1=O do in these assays?
ABCB6 inh MLPCN: inactive; SKN-1 block: inactive

Assay outcomes (PubChem BioAssay)
